Experiment [1] deals with TRPC4 beta (transient receptor potential cation channel C4), mouse. The experiment can be described thus: activators of mouse TRPC4 channel, confirmation, cell-based, Fluo4 calcium, HEK293 TRPC4beta/mu-opioid, duplicates, 10 µM (AID 2426;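 active = fluorescence ratio normalized to control raised more than 50% in primary screen plus both repeat runs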). Particulars: Fluo4 calcium fluorescence, at 10 µM; hits give high values.
For experiment [2], the system named is transient receptor potential cation channel C4 beta (TRPC4), mouse. The experiment can be described thus: activators of mouse TRPC4 channel, confirmation, cell-based, second round, Fluo4, HEK293 TRPC4beta/mu-opioid, 1 µM (AID 2461;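 active = primary screen active and over 50% activation in each of two duplicate runs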). Conditions: Fluo4 calcium fluorescence, at 1 µM; hits give high values.
For experiment [3], the system named is TRPC4 (transient receptor potential cation channel C4 beta), mouse. Description: positive allosteric modulators of mouse TRPC4, confirmation, cell-based, second round, Fluo-4, HEK293 TRPC4beta/mu-opioid, 1 µM (AID 2554;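 active = primary screen hit whose fluorescence ratio, in both repeats, exceeds the weak agonist control mean by 3 SD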). Particulars: DAMGO EC20, Fluo-4 calcium flux, at 1 µM; hits give high values. (Calcium flux is commonly read through the fluorescence of an indicator in the cells.)

The subject of experiment [4] is TRPC4 beta (transient receptor potential cation channel C4), mouse. The experiment can be described thus: positive allosteric modulators of mouse TRPC4, confirmation, cell-based, Fluo-4, HEK293 TRPC4beta/mu-opioid (AID 2555;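 active = primary screen hit whose calcium fluorescence ratio, in both repeats, exceeds the weak agonist control mean by 3 SD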). Particulars: DAMGO EC20, Fluo-4 calcium flux, at 10 µM; hits give high values.
Experiment [5] concerns the target Short transient receptor potential channel 4 (Mus musculus) (UniProt Q9QUQ5). Description: inhibitors of mouse TRPC4 channel, confirmation, cell-based, Fluo4, HEK293 TRPC4beta/mu-opioid (AID 2636;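 active = calcium signal cut by more than 3 SD below the full-agonist control yet still positive, in both repeats and the earlier primary screen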). Particulars: DAMGO, Fluo4 calcium flux, at 10 µM; hits give high values.
For experiment [6] the target is unchanged. The experiment can be described thus: inhibitors of mouse TRPC4 channel, confirmation, cell-based, second round, Fluo4, HEK293 TRPC4beta/mu-opioid, 1 µM (AID 2637;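 active = calcium signal ratio cut to more than 3 SD under the fully stimulated control mean yet still positive, in both repeats and the primary screen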;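 for inhibition: percent of integrated ratio relative to wells lacking test compound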). Particulars: Fluo4 calcium flux, DAMGO, at 1 µM; hits give high values.
The target is the same in experiment [7]. Description: mouse TRPC4 channel activators, dose response, cell-based, HEK293 TRPC4/mu-opioid, Fluo-4 calcium (AID 434937;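 active = primary screen activator hit with a dose response curve and TRPC4 channel activation at any tested dose; inactive = no activation, no dose response, or not a primary hit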).
Experiment [8] has the same target. The experiment can be described thus: TRPC4 positive allosteric modulators, dose response, cell-based, HEK293 TRPC4/mu-opioid, Fluo-4 calcium, EC20 DAMGO (AID 434941).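 Note: calcium entry triggered by an EC20 dose of DAMGO at the co-expressed mu-opioid receptor.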
For experiment [9] the target is unchanged. The experiment can be described thus: mouse TRPC4 channel inhibitors, dose response, cell-based, HEK293 TRPC4/mu-opioid, Fluo-4 calcium (AID 434942;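 active = primary screen inhibitor hit that blocks the TRPC4 channel at some tested dose, yielding a dose curve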).
Experiment [10] deals with Short transient receptor potential channel 6 (Mus musculus) (UniProt Q61143). The experiment can be described thus: inhibition of mouse TRPC6 channel, confirmation, selectivity assay for TRPC4 inhibitor project, cell-based, HEK293, membrane potential dye, duplicate (AID 434948;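 active = active in primary screen and both duplicates, each dropping signal beyond three positive-control SD with fluorescence still positive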). Conditions: HEK293 TRPC6, membrane potential dye fluorescence, at 10 µM, stimulated with maximal-effect acetylcholine; hits give high values.

For experiment [11] the target is unchanged. Description: activation of mouse TRPC6 channel, confirmation, selectivity assay for TRPC4 activator project, cell-based, HEK293, membrane potential dye, duplicate (AID 434950;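 active = membrane potential signal rise above negative control mean plus 3 SD in both duplicates, also active in the earlier TRPC4 screen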;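 for activation: 0% = buffer only wells and 100% = acetylcholine maximal-effect wells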). Particulars: HEK293 TRPC6, membrane potential fluorescence, at 10 µM; hits give high values.
Experiment [12] has the same target. The experiment can be described thus: TRPC6 potentiation by TRPC4 potentiator hits, confirmation, selectivity assay for TRPC4 potentiator project, HEK293 cells, membrane potential dye, duplicate (AID 434952;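 active = compound raising the membrane signal above positive-control mean plus 3 SD in both repeats, and a primary screen hit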). Conditions: HEK293 TRPC6, membrane potential dye fluorescence, at 10 µM, maximal acetylcholine added after compound; hits give high values.
The target in experiment [13] is Short transient receptor potential channel 4 (Mus musculus) (UniProt Q9QUQ5). Description: calcium flux activators in TRPC4/5HT1a cells, counter-screen for TRPC4 activator project, cell-based, second counter screen, HEK293 TRPC4/5HT1a, Fluo-4 (AID 434977;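 active = calcium signal rise above buffer-control mean plus 5 SD in both duplicates, and also a hit in the primary screen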). Particulars: Fluo-4 calcium flux, at 10 µM; hits give high values.
A short description of experiment [14]: calcium flux inhibitors in TRPC4/5HT1a cells, confirmation, counter-screen for TRPC4 inhibitor project, cell-based, second counter screen, HEK293 TRPC4/5HT1a, Fluo-4 (AID 434978;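 active = primary screen active whose calcium signal fell more than 3 SD beyond the full-serotonin control mean in both duplicate plates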;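 for outcome: serotonin given first at submaximal then at maximal dose after compound preincubation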). Conditions: Fluo-4 calcium flux, at 10 µM, serotonin added to trigger calcium flux; hits give high values.
For experiment [15], the system named is TRPC4 (mouse), co-expressed with 5HT1a in HEK293. Description: calcium flux potentiators in TRPC4/5HT1a cells, confirmation, counter-screen for TRPC4 potentiator project, cell-based, second counter screen, HEK293 TRPC4/5HT1a, Fluo-4 (AID 434979;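 active = signal rise over 3 SD above mean of control wells given weak agonist, in both repeats and first screen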). Particulars: Fluo-4 calcium flux, at 10 µM, serotonin added at its EC20 dose; hits give high values.
Experiment [16] in a line: calcium flux activation in mu-opioid HEK293 cells, confirmation, counter-screen for TRPC4 activator project, cell-based, HEK293 mu-opioid receptor line (AID 449723;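 active = hit in primary screen, with calcium signal over 5 SD above buffer well mean in both duplicates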;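 note: counter screen cells carry the mu-opioid receptor alone and lack TRPC4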). Particulars: Fluo-4 calcium fluorescence, at 10 µM; hits give high values.
The nature of experiment [17]: calcium flux enhancement in mu-opioid HEK293 cells, confirmation, counter-screen for TRPC4 allosteric potentiator project, cell-based, HEK293 mu-opioid receptor line (AID 449724;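 active = calcium signal rise more than 3 SD above the low-dose agonist control mean, in both duplicate plates and the primary screen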;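 note: HEK293 cells carrying mu-opioid receptor only with no TRPC4 channel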). Particulars: Fluo-4 calcium flux, at 10 µM, compound added before EC20 DAMGO stimulus; hits give high values.

For part of these data: Entries with a potency or affinity are not part of this list. Active and inactive are the calls of the source.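 Rule for the calls, unless noted: active = earlier screen potentiator hit that boosts the TRPC4 ion channel at some dose, with a dose response; inactive = no potentiation, no dose response, or not a prior hit.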

The inhibition is the change of the read-out against control, counted positive when it falls.

Short transient receptor potential channel 4 (Mus musculus), sequence (Q9QUQ5 whole entry, looked up): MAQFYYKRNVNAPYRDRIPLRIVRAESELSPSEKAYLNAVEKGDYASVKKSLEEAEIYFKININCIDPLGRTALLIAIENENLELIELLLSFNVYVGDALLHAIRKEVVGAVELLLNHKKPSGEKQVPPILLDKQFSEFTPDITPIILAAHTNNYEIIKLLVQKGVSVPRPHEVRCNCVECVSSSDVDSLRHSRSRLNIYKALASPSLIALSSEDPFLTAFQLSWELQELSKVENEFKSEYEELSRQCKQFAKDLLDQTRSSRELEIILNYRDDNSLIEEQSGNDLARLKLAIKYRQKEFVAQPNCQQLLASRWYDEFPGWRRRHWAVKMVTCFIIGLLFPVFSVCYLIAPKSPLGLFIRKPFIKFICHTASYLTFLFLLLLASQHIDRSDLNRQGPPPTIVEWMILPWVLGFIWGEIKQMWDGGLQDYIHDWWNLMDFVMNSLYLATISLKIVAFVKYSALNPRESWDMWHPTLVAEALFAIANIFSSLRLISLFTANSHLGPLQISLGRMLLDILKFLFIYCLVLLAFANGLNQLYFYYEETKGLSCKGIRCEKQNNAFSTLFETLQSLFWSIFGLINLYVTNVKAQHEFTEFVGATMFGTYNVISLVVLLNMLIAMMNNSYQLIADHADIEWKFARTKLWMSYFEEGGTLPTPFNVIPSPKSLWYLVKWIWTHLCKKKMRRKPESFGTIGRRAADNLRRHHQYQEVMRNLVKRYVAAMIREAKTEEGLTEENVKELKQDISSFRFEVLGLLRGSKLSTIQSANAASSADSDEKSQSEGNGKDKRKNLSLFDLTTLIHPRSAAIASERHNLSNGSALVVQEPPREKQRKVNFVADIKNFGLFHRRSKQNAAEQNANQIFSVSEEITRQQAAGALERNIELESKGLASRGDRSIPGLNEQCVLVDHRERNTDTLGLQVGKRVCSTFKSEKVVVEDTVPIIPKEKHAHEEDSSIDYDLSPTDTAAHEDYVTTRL
Short transient receptor potential channel 6 (Mus musculus), sequence (Q61143 whole entry, looked up): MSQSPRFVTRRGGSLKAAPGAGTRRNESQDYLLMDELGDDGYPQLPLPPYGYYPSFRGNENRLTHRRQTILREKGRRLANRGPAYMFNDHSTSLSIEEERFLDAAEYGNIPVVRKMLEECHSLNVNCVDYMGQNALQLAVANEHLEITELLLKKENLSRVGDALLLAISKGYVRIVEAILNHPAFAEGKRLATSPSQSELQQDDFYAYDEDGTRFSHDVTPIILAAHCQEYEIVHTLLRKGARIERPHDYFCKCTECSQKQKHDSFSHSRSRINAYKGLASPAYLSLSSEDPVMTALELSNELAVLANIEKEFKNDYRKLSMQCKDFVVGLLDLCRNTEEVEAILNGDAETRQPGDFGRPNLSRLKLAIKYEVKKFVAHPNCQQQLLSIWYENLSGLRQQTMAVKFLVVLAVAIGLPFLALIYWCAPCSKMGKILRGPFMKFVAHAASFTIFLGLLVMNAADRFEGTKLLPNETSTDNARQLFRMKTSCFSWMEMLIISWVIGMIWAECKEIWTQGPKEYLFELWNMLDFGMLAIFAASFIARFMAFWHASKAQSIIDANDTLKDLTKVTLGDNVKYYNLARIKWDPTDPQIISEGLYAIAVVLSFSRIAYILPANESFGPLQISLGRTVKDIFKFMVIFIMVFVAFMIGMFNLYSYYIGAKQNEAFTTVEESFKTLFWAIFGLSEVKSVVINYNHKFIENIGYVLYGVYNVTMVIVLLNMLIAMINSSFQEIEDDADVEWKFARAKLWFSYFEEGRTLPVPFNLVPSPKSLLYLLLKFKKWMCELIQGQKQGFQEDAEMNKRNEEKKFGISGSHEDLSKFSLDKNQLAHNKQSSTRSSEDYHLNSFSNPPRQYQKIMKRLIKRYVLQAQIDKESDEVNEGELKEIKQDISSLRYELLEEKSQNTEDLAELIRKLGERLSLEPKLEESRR

For `COc1cccc(Oc2cncnc2-c2ccc(OC)cc2O)c1`, the result in [1], in [2], in experiment [3], in experiment [4], in experiment [5] and in [6] was inactive. Moreover, the outcome in experiment [7], in [8], in experiment [9], in experiment [10], in [11] and in experiment [12] was inactive. The outcome in [13], in experiment [14], in experiment [15], in [16] and in [17] was inactive.
On to `CCOC(=O)c1cc(=O)n(Cc2ccccc2C)c2ccccc12`, for which the outcome in experiment [1], in experiment [2], in experiment [3], in experiment [5], in experiment [6] and in [7] was inactive. The result in [8], in [9], in experiment [10], in experiment [11], in [12] and in experiment [13] was inactive. The result in experiment [14], in experiment [16] and in experiment [17] was inactive. Besides, the results for the potentiation in experiment [4] and in experiment [15] were 74% (active) and 48.4% (active), respectively.
As to `CN(C)C(CNC(=O)c1ccc(S(=O)(=O)NCc2ccco2)cc1)c1ccccc1` (stereo not given), the result in experiment [1], in experiment [2], in experiment [3], in experiment [4], in [5] and in [6] was inactive. In addition, the result in experiment [7], in experiment [8], in [9], in [10], in experiment [11] and in [12] was inactive. Besides, the result in [13], in experiment [14], in experiment [15], in [16] and in experiment [17] was inactive.
Consider `Cc1ccc(C(=O)Nc2ccccc2C(=O)N2CC3(C)CC2CC(C)(C)C3)cc1` (stereo not given), for which the result in experiment [1], in experiment [2], in experiment [3], in experiment [4], in experiment [5] and in experiment [6] was inactive. Also, the outcome in [7], in [8], in [9], in [10], in experiment [11] and in experiment [12] was inactive. Further, the result in experiment [13], in experiment [14], in experiment [15], in [16] and in [17] was inactive.
For the molecule `CC(C)CCOc1ccc(C(=O)NCC(c2ccco2)N(C)C)cc1` (stereo not given), the result in experiment [1], in [2], in experiment [3], in experiment [4], in [6] and in experiment [7] was inactive. Moreover, the result in experiment [8], in [9], in [10], in [11], in [12] and in [13] was inactive. Also, the result in [14], in experiment [15], in experiment [16] and in [17] was inactive. In addition, the inhibition in experiment [5] is 89% (active).
Take `CCSc1nnc([C@H](Cc2c[nH]c3ccccc23)NC(=O)OC(C)(C)C)o1`: the outcome in experiment [1], in [2], in experiment [3], in [4], in experiment [5] and in experiment [6] was inactive. The outcome in experiment [7], in experiment [8], in [9], in [10], in [11] and in [12] was inactive. Moreover, the result in [13], in experiment [14], in [16] and in experiment [17] was inactive. The potentiation in [15] is 13.1% (active).
With `O=[N+]([O-])c1cc(Cl)cc(/C=N/NC(=S)Nc2ccc(S(=O)(=O)N3CCOCC3)cc2)c1O`, the result in experiment [1], in experiment [2], in experiment [3], in experiment [5], in experiment [6] and in experiment [7] was inactive. For the same molecule, the outcome in experiment [8], in [9], in experiment [10], in experiment [11], in experiment [12] and in experiment [13] was inactive. The outcome in experiment [14], in experiment [16] and in experiment [17] was inactive. The potentiation in [4] is 15% (active); in experiment [15], 10.1% (active).
`c1coc(CN=C2NC(=NCc3ccco3)c3ccccc32)c1`: the result in experiment [1], in experiment [2], in [3], in experiment [4], in [7] and in experiment [8] was inactive. Further, the outcome in experiment [9], in [11], in experiment [12], in experiment [13], in experiment [15] and in experiment [16] was inactive. Moreover, the result in experiment [17] was inactive. The inhibition in [5] was 98% (active); in experiment [6] it was 49% (active); in [10] it was 47.5% (active); in experiment [14], 35.3% (active).
On to `CC(C)(C)NCc1cc(Cl)ccc1OCc1cccs1`, for which the result in experiment [1], in experiment [2], in experiment [3], in experiment [4], in experiment [5] and in experiment [6] was inactive. For the same molecule, the result in experiment [7], in experiment [8], in experiment [9], in experiment [10], in [11] and in experiment [12] was inactive. Besides, the result in experiment [13], in experiment [14], in experiment [15], in [16] and in [17] was inactive.
On to `CCOC(=O)c1c(NC(=O)COC(=O)CCOc2ccc(OCC)cc2)sc(C(=O)N(C)C)c1C`, for which the result in experiment [1], in experiment [2], in [5], in experiment [6], in experiment [7] and in experiment [8] was inactive. Also, the result in experiment [9], in [10], in [11], in experiment [12], in experiment [13] and in [14] was inactive. The result in experiment [16] and in experiment [17] was inactive. Besides, the potentiation was 22% (active) in [3], 32% (active) in experiment [4] and 81.1% (active) in experiment [15].
As for `Cc1ccc(NC(=O)C2CCC(CNC(=O)[C@@H]3Cc4ccccc4CN3)CC2)cc1` (stereo not given in full), the result in experiment [1], in [2], in experiment [3], in [4], in [5] and in experiment [6] was inactive. The outcome in [7], in experiment [8], in experiment [9], in [10], in experiment [11] and in experiment [12] was inactive. Moreover, the outcome in experiment [13], in [14], in experiment [15], in [16] and in experiment [17] was inactive.
For the molecule `O=C(C1=C[C@H](c2ccc(C(F)(F)F)cc2)C[C@H](OCCCCO)O1)N1CCN(Cc2ccccc2)CC1`, the outcome in experiment [1], in [2], in experiment [3], in experiment [4], in experiment [5] and in experiment [6] was inactive. Besides, the outcome in experiment [7], in experiment [8], in experiment [9], in experiment [10], in experiment [12] and in [13] was inactive. Further, the result in [14], in [15], in [16] and in experiment [17] was inactive. In addition, the activation in experiment [11] is 35% (active).
For the molecule `COc1ccc(CNc2ccc(Cl)cc2)cc1Cn1ccnc1`, the result in experiment [1], in experiment [2], in experiment [3], in experiment [4], in [5] and in experiment [6] was inactive. The result in experiment [7], in [8], in [9], in experiment [10], in [11] and in [12] was inactive. In addition, the outcome in experiment [13], in experiment [14], in experiment [15], in [16] and in experiment [17] was inactive.
Take `COc1ccc(CCN2CCCC(CN(C)C(=O)c3ccoc3)C2)cc1` (stereo not given): the outcome in experiment [1], in [2], in [3], in experiment [4], in experiment [5] and in experiment [6] was inactive. Also, the result in experiment [7], in experiment [8], in [9], in experiment [10], in experiment [11] and in [12] was inactive. Further, the result in experiment [13], in experiment [14], in experiment [16] and in [17] was inactive. Besides, the potentiation in experiment [15] was 14.1% (active).
Regarding `CN(C)S(=O)(=O)c1cccc(COC(=O)c2ccc(Cl)cc2O)c1`, the result in experiment [1], in [2], in [3], in [5], in experiment [6] and in [7] was inactive. The result in experiment [8], in experiment [9], in experiment [10], in [11], in experiment [12] and in experiment [13] was inactive. In addition, the outcome in experiment [14], in experiment [16] and in experiment [17] was inactive. Moreover, the potentiation is 21% (active) in experiment [4] and 41.5% (active) in experiment [15].

For the origin of these results see PubChem BioAssay.
